In PubChem BioAssay (NCI):
Compounds without any hit were thinned out: in the full panel of roughly 79,000, 15% have a hit. Unmarked numbers belong to inactive results. Active and inactive are the calls of the source. Rule as the data show it: active = growth inhibition above about 70%; inactive = the rest.

Assays:
[1] = NCI Yeast Anticancer Drug Screen. Data for the rad50 strain (AID 155);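 also: 0% = growth of vehicle-only cultures of the same strain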; conditions: S. cerevisiae rad50 strain growth inhibition, hits give high values
Method in brief: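 DNA repair mutant yeast, compound exposure, growth read-out; inhibition is taken relative to vehicle.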

[2] = NCI Yeast Anticancer Drug Screen. Data for the mec2-1 strain (AID 157); conditions: S. cerevisiae mec2-1 strain, hits give high values
Method in brief: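 Test agents were screened against the mec2-1 yeast strain, with defined DNA repair or cell cycle alteration. Growth was scored as inhibition against vehicle-only controls.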

[3] = NCI Yeast Anticancer Drug Screen. Data for the sgs1 mgt1 strain (AID 161);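 also: 0% = growth of cultures given vehicle only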; conditions: S. cerevisiae sgs1 mgt1 strain, hits give high values
Method in brief: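 Genetically altered yeast, compound exposure, growth inhibition relative to vehicle.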

[4] = NCI Yeast Anticancer Drug Screen. Data for the cln2 rad14 strain (AID 165);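 also: 0% = growth equal to vehicle treated cultures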; conditions: S. cerevisiae cln2 rad14 strain, hits give high values
Method in brief: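 Growth of compound-exposed yeast (cln2 rad14 genotype) measured and expressed as inhibition relative to vehicle.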

[5] = NCI Yeast Anticancer Drug Screen. Data for the bub3 strain (AID 167); conditions: S. cerevisiae bub3 mutant strain, hits give high values
Method in brief: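 In this screen, a yeast mutant lacking normal mitotic checkpoint function is challenged with compound. Relative growth versus vehicle gives the inhibition value.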

[6] = NCI Yeast Anticancer Drug Screen. Data for the mlh1 rad18 strain (AID 175); conditions: S. cerevisiae mlh1 rad18 strain growth inhibition, hits give high values
Method in brief: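 In this whole-cell yeast screen, a strain with altered DNA damage repair is challenged with compound, and its growth is measured against matched vehicle-treated controls.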

[7] = at 5.0 µM (retest, dose inferred, filed as 0.5)
[8] = at 50.0 µM (retest, dose inferred, filed as 5.0)

Compound: CSC(=S)n1nc(-c2cccs2)c(N=Nc2ccccc2)c1C(F)(F)F
- growth inhibition [1, 7]: 5%
- growth inhibition [1, 8]: 97% (active)
- growth inhibition ([1]; at 50.0 µM): 93% (active)
- growth inhibition [2, 7]: -1%
- growth inhibition [2, 8]: 98% (active)
- growth inhibition ([2]; at 50.0 µM): 96.8% (active)
- growth inhibition [3, 7]: 8%
- growth inhibition [3, 8]: 97% (active)
- growth inhibition ([3]; at 50.0 µM): 93% (active)
- growth inhibition [4, 7]: 6%
- growth inhibition [4, 8]: 97% (active)
- growth inhibition ([4]; at 50.0 µM): 65.3%
- growth inhibition [5, 7]: 2%
- growth inhibition [5, 8]: 97% (active)
- growth inhibition ([5]; at 50.0 µM): 78% (active)
- growth inhibition [6, 7]: 1%
- growth inhibition [6, 8]: 95% (active)
- growth inhibition ([6]; at 50.0 µM): 94.4% (active)

Compound: OC1(c2ccccc2)c2ccccc2C(O)(c2ccccc2)c2cc3c(cc21)CCCC3 (configuration not stated)
- growth inhibition [1, 7]: 81% (active)
- growth inhibition [1, 8]: 96% (active)
- growth inhibition ([1]; at 50.0 µM): 96.8% (active)
- growth inhibition [2, 7]: 28%
- growth inhibition [2, 8]: 98% (active)
- growth inhibition ([2]; at 50.0 µM): 97.5% (active)
- growth inhibition [3, 7]: 17%
- growth inhibition [3, 8]: 98% (active)
- growth inhibition ([3]; at 50.0 µM): 97.7% (active)
- growth inhibition [4, 7]: -3%
- growth inhibition [4, 8]: 97% (active)
- growth inhibition ([4]; at 50.0 µM): 97.7% (active)
- growth inhibition [5, 7]: 17%
- growth inhibition [5, 8]: 98% (active)
- growth inhibition ([5]; at 50.0 µM): 96% (active)
- growth inhibition [6, 7]: 51%
- growth inhibition [6, 8]: 96% (active)
- growth inhibition ([6]; at 50.0 µM): 96.8% (active)

Compound: [C](#[C][Sn]([c]1ccccc1)([c]1ccccc1)[c]1ccccc1)[Sn]([c]1ccccc1)([c]1ccccc1)[c]1ccccc1
- growth inhibition [1, 7]: 98% (active)
- growth inhibition [1, 8]: 95% (active)
- growth inhibition ([1]; at 50.0 µM): 97.5% (active)
- growth inhibition [2, 7]: 99% (active)
- growth inhibition [2, 8]: 97% (active)
- growth inhibition ([2]; at 50.0 µM): 98.3% (active)
- growth inhibition [3, 7]: 99% (active)
- growth inhibition [3, 8]: 97% (active)
- growth inhibition ([3]; at 50.0 µM): 96.5% (active)
- growth inhibition [4, 7]: 98% (active)
- growth inhibition [4, 8]: 95% (active)
- growth inhibition ([4]; at 50.0 µM): 98.4% (active)
- growth inhibition [5, 7]: 98% (active)
- growth inhibition [5, 8]: 96% (active)
- growth inhibition ([5]; at 50.0 µM): 98.8% (active)
- growth inhibition [6, 7]: 98% (active)
- growth inhibition [6, 8]: 97% (active)
- growth inhibition ([6]; at 50.0 µM): 96.9% (active)

Compound: O=S(=O)(CC(Br)c1ccccc1)CC(Br)c1ccccc1 (configuration not stated)
- growth inhibition [1, 7]: -3%
- growth inhibition [1, 8]: -1%
- growth inhibition ([1]; at 50.0 µM): 50.2%
- growth inhibition [2, 7]: 19%
- growth inhibition [2, 8]: 41%
- growth inhibition ([2]; at 50.0 µM): 43%
- growth inhibition [3, 7]: -4%
- growth inhibition [3, 8]: 0%
- growth inhibition ([3]; at 50.0 µM): 80.9% (active)
- growth inhibition [4, 7]: -3%
- growth inhibition [4, 8]: 6%
- growth inhibition ([4]; at 50.0 µM): 40%
- growth inhibition [5, 7]: 4%
- growth inhibition [5, 8]: 42%
- growth inhibition ([5]; at 50.0 µM): 63.2%
- growth inhibition [6, 7]: -3%
- growth inhibition [6, 8]: 13%
- growth inhibition ([6]; at 50.0 µM): 46.6%

Compound: CCN(CC)CCCC(C)Nc1c2ccccc2nc2c(C)cc(Br)cc12 (configuration not stated)
- growth inhibition [1, 7]: 2%
- growth inhibition [1, 8]: 72% (active)
- growth inhibition ([1]; at 50.0 µM): 58%
- growth inhibition [2, 7]: 8%
- growth inhibition [2, 8]: 61%
- growth inhibition ([2]; at 50.0 µM): 39.5%
- growth inhibition [3, 7]: 17%
- growth inhibition [3, 8]: 76% (active)
- growth inhibition ([3]; at 50.0 µM): 63.1%
- growth inhibition [4, 7]: 19%
- growth inhibition [4, 8]: 66%
- growth inhibition ([4]; at 50.0 µM): 91.2% (active)
- growth inhibition [5, 7]: 17%
- growth inhibition [5, 8]: 71% (active)
- growth inhibition ([5]; at 50.0 µM): 36.9%
- growth inhibition [6, 7]: 8%
- growth inhibition [6, 8]: 69%
- growth inhibition ([6]; at 50.0 µM): 50.1%

Compound: ClCc1ccc2oc3ccccc3c2c1
- growth inhibition [1, 7]: -5%
- growth inhibition [1, 8]: 8%
- growth inhibition ([1]; at 50.0 µM): 30%
- growth inhibition [2, 7]: 1%
- growth inhibition [2, 8]: 0%
- growth inhibition ([2]; at 50.0 µM): 17.1%
- growth inhibition [3, 7]: -12%
- growth inhibition [3, 8]: -4%
- growth inhibition ([3]; at 50.0 µM): 27.9%
- growth inhibition [4, 7]: -1%
- growth inhibition [4, 8]: -8%
- growth inhibition ([4]; at 50.0 µM): 43.5%
- growth inhibition [5, 7]: 2%
- growth inhibition [5, 8]: -7%
- growth inhibition ([5]; at 50.0 µM): -23.6%
- growth inhibition [6, 7]: -3%
- growth inhibition [6, 8]: 5%
- growth inhibition ([6]; at 50.0 µM): 68.6%

Compound: O=[N+]([O-])c1ccc(O)c(/C=N\NC(=S)Nc2ccc3cn[nH]c3c2)c1
- growth inhibition [1, 7]: -2%
- growth inhibition [1, 8]: 33%
- growth inhibition ([1]; at 50.0 µM): 74.3% (active)
- growth inhibition [2, 7]: 1%
- growth inhibition [2, 8]: 20%
- growth inhibition ([2]; at 50.0 µM): 47.2%
- growth inhibition [3, 7]: 11%
- growth inhibition [3, 8]: 37%
- growth inhibition ([3]; at 50.0 µM): 41.2%
- growth inhibition [4, 7]: -17%
- growth inhibition [4, 8]: 37%
- growth inhibition ([4]; at 50.0 µM): 32.6%
- growth inhibition [5, 7]: -2%
- growth inhibition [5, 8]: 52%
- growth inhibition ([5]; at 50.0 µM): 49.1%
- growth inhibition [6, 7]: 12%
- growth inhibition [6, 8]: 41%
- growth inhibition ([6]; at 50.0 µM): 30.8%

Compound: O=C(CC1C=Cc2ccccc2N1C(=O)c1ccccc1)c1ccccc1 (configuration not stated)
- growth inhibition [1, 7]: 1%
- growth inhibition [1, 8]: 85% (active)
- growth inhibition ([1]; at 50.0 µM): 83% (active)
- growth inhibition [2, 7]: -4%
- growth inhibition [2, 8]: 76% (active)
- growth inhibition ([2]; at 50.0 µM): 76.5% (active)
- growth inhibition [3, 7]: -7%
- growth inhibition [3, 8]: 82% (active)
- growth inhibition ([3]; at 50.0 µM): 37.8%
- growth inhibition [4, 7]: -17%
- growth inhibition [4, 8]: 77% (active)
- growth inhibition ([4]; at 50.0 µM): 73% (active)
- growth inhibition [5, 7]: 21%
- growth inhibition [5, 8]: 93% (active)
- growth inhibition ([5]; at 50.0 µM): 86% (active)
- growth inhibition [6, 7]: -2%
- growth inhibition [6, 8]: 87% (active)
- growth inhibition ([6]; at 50.0 µM): 88.5% (active)

Compound: CC1(C)CC(=O)C(C=NC(=S)c2ccccc2)=C(O)C1
- growth inhibition [1, 7]: 21%
- growth inhibition [1, 8]: 27%
- growth inhibition ([1]; at 50.0 µM): -43.3%
- growth inhibition [2, 7]: 4%
- growth inhibition [2, 8]: 13%
- growth inhibition ([2]; at 50.0 µM): -54%
- growth inhibition [3, 7]: 6%
- growth inhibition [3, 8]: 9%
- growth inhibition ([3]; at 50.0 µM): -37.1%
- growth inhibition [4, 7]: 11%
- growth inhibition [4, 8]: 14%
- growth inhibition ([4]; at 50.0 µM): -0.6%
- growth inhibition [5, 7]: 20%
- growth inhibition [5, 8]: 32%
- growth inhibition ([5]; at 50.0 µM): -13.4%
- growth inhibition [6, 7]: 14%
- growth inhibition [6, 8]: 27%
- growth inhibition ([6]; at 50.0 µM): 22.1%
